# Out of some 38,000 compounds screened, about 1,200 (3.2%) showed an effect of 50% or more. The median lay at about -58%. Many of the other results were omitted from the sample, so strong results are more common in it than they were.
# Test system: Plasmodium falciparum
# Assay: Calibr Malaria Delayed Death Assay SOP
# Assay type: functional, organism-based
# Parameters: scale not given: in the data most compounds retested in dose-response had high values
# Settings: concentration 4.99e-06 (unit not given; other assays of the set use mol/L)
row,SMILES,Percent Effect [%]
1,CC1c2ncc(CN3CCN(C)CC3)n2CCN1Cc1ccccn1.O=C(O)C(F)(F)F.O=C(O)C(F)(F)F.O=C(O)C(F)(F)F.O=C(O)C(F)(F)F (stereo unspecified),-124
2,CC(NS(C)(=O)=O)c1nc(-c2ccc(Br)cc2)no1 (stereo unspecified),-124.5
3,COC[C@@H]1CCC[C@]12CN(S(=O)(=O)c1cn(C)cn1)CCO2,-139.4
4,CCCN1CCN(CC(O)c2ccc(OC(F)(F)F)cc2)CC1 (stereo unspecified),42.81
5,c1ccc(-c2cc(CN3C[C@@H]4CC[C@H](C3)N(CC3CCC3)C4)on2)cc1,88.08
6,c1cnc(NCc2noc3c2CN(c2cnccn2)CC3)nc1,-103.6
7,CC(C)c1ccc(NC(=O)c2ncc(C(N)=O)cc2Cl)cc1,-172.5
8,CN(Cc1ccncc1)C1COC2(CCN(Cc3ccco3)CC2)C1.O=C(O)C(F)(F)F.O=C(O)C(F)(F)F.O=C(O)C(F)(F)F (stereo unspecified),-70.95
9,c1cnn(CC2CCCN2Cc2noc(C3CC3)n2)c1 (stereo unspecified),-115.2
10,O=C(c1ncccn1)N1C[C@@H]2COC[C@]2(COc2cccnc2)C1,-80.86
11,CCN(CC)C(CNS(=O)(=O)c1ccc(C(N)=O)cc1)c1ccco1 (stereo unspecified),-82.08
12,Cc1ccc(CNc2cc3c(cc2Cl)NC(=O)CO3)cc1C,-53.48
13,O=C(O)C(F)(F)F.O=C(c1c[nH]cn1)N1CCC(F)(F)C2(CCN(c3ncccn3)C2)C1 (stereo unspecified),-29.78
14,Cc1nc(-c2cccc(N3CCC(N4CCCC4)CC3)c2)cs1,70.2
15,Cn1cc(CN2CCS(=O)(=O)C(C)(C)C2)cn1,-18.08
16,COc1ccc(-c2nnc(CNCCn3cc(C)cn3)o2)cc1,-61.63
17,N#Cc1c[nH]nc1NCc1ccc2c(c1)OCO2,-94.84
18,O=C(O)C(F)(F)F.O=C(O)C(F)(F)F.OCCN1CC2(CCN(c3ccccc3)C2)C1,61.64
19,COCC1CC2(CCN(Cc3ccc(C)o3)CC2)CN1C(C)C.O=C(O)C(F)(F)F.O=C(O)C(F)(F)F (stereo unspecified),34.42
20,CCN(CC)CC1CN(CCc2ccccc2)Cc2nccn2C1.O=C(O)C(F)(F)F.O=C(O)C(F)(F)F (stereo unspecified),57.03
21,Cc1cc(C2CCCN(CC(=O)N3CCc4ccccc43)C2)n[nH]1 (stereo unspecified),-86.51
22,Cc1ccc(S(=O)(=O)Nc2ccc(C)c(C(=O)O)c2)s1,-129.6
23,Cc1ccnc(N2CCCC(c3nncn3C3CC3)C2)n1 (stereo unspecified),-51.92

row,SMILES,Percent Effect [%]
1,CN(Cc1cccc(F)c1)C(=O)CN1CCOC(Cn2cncn2)C1 (stereo unspecified),-118.2
2,COc1ccc(CNCc2cc(Br)c3c(c2)OCO3)cc1,-51.11
3,Cc1noc(C)c1CNC1CCN(c2ccccc2OC(F)F)C1 (stereo unspecified),63.44
4,Clc1cc(CN2CCCN3CCCC3C2)c2ncccc2c1 (stereo unspecified),88.94
5,CC(c1cc(F)ccc1F)N1CCN(Cc2nccn2C)CC1 (stereo unspecified),-48.8
6,CC(C)Cc1nc(NC(=O)c2cccnc2)n[nH]1,-46.29
7,CSCC(=O)NC1(c2cccc(Cl)c2)CC1,-138.1
8,O=C(CCC1CCCO1)NCCCC(=O)Nc1ccc(Cl)cc1 (stereo unspecified),-199.2
9,O=C(O)C(F)(F)F.O=C(O)C(F)(F)F.c1ccc(CN2C[C@H]3CCC[C@@]3(COCC3CC3)C2)nc1,-73.03
10,CCCNC(=O)c1c(-n2cnnn2)sc2c1CCC2,-55.33
11,c1csc(CN2CCCN(c3ccc(Cn4ccnc4)cn3)CC2)c1,-41.75
12,FC(F)(F)c1cccc(OC2CCN(Cc3ncc[nH]3)CC2)c1,-24.7
13,CN(C)C(=O)C1(Oc2ccc(Cl)cc2)CCNCC1,48.49
14,O=C(CCc1nc2ccccc2[nH]1)Nc1ccc2c(c1)OCC(=O)N2,-185.4
15,CCNC(=O)c1ccnc(CC2COc3c(cccc3OC)C2)c1 (stereo unspecified),-85.49
16,O=C(NCc1ccccc1)NCC(O)c1cccc(F)c1 (stereo unspecified),-134.7
17,COCc1ncc(-c2nccn2CCS(C)(=O)=O)cn1,-109
18,CCC(NCc1ccccn1)c1ccccc1OCC(=O)NC (stereo unspecified),-34.3
19,O=C(CC(SC1CCCCC1)C(=O)O)c1ccc(Br)cc1 (stereo unspecified),-115.9
20,O=C(O)C(F)(F)F.O=C(c1ccco1)N1C[C@H]2CCCN(Cc3ccc(F)cc3)[C@H]2C1,-36.52
21,COc1ccc(CN2C[C@@H]3COC[C@@H](N4CCN(C)CC4)[C@@H]3C2)cc1.O=C(O)C(F)(F)F.O=C(O)C(F)(F)F.O=C(O)C(F)(F)F,72.48
22,CNS(=O)(=O)c1cccc(C(C)NCc2ccsc2)c1 (stereo unspecified),66.25
23,CN1[C@H](Cn2cccn2)C[C@@H]2CN(C(=O)Cc3cccs3)CC[C@@H]21,-36.35

# — ChEMBL document CHEMBL3988442, “University of Dundee, Small-Polar-MMV Screening Library” (2021)
